Source: PubChem (National Center for Advancing Translational Sciences (NCATS))
ATXN viability = Viability Counterscreen for Primary qHTS for Inhibitors of ATXN expression; S2 cells (HEK-293 line with an ATXN2-luciferase reporter) viability, CellTiter-Fluor protease fluorescence, 24 h; Potency, µM (highest dose often 56.7 µM), usual class: cytotoxic; 400,000 compounds, 0.49% hits; note: nearly all actives have a fitted effect of over 40% in size
ATXN2 expr inh = Primary qHTS for Inhibitors of ATXN expression; HEK-293 ATXN2-luciferase reporter, luminescence, 24 h; Potency, µM (series often up to 57 µM), inactives show top-dose activity change, negative = inhibition, most hits filed as inhibitors; 360,000 compounds, 0.72% hits; note: % is set by controls: 0 for no effect and ±100 for the full control effect; nearly all actives have a fitted effect of over 55% in size
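qHTS (up to 57 uM final) was run with 24 h compound exposure of reporter cells at 37 °C. Each well was multiplexed: SteadyGlo luminescence measured ATXN2-luciferase expression after a fluorogenic Gly-Phe-AFC viability readout (25 uM final).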
TGFb inhibitor = qHTS for Inhibitors of TGF-b | HepG2 CAGA-GFP TGF-b/SMAD3 reporter, GFP fluorescence, 18 h; TGF-beta stimulated, 500 pg/mL final | Potency, µM (top dose mostly 46.1 µM), inactives show top-dose activity, negative = inhibition, most hits filed as inhibitors | 410,000 compounds, 1.2% hits; note: % is set by controls: 0 for no effect and ±100 for the full control effect; nearly all actives have a fitted effect of over 65% in size
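Per well, imaged GFP fluorescence of HEPG2 CAGA-GFP cells gives the signal; cells get compound, then TGF-beta (500 pg/mL final), 18 h at 37 degrees C; %Activity versus -TGF-beta and +DMSO controls.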
HepG2 viability = qHTS for Inhibitors of TGF-b: Cytotox Counterscreen; HepG2 CAGA-GFP viability, ATP luminescence, 18 h; Potency, µM (highest dose often 46.1 µM), for inactives: at the top dose activity change, negative = cytotoxicity, most hits filed as cytotoxic; 410,000 compounds, 0.76% hits
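HepG2 CAGA-GFP cells (1000/well, DMEM with 1% FBS) received compound, then TGF-beta at 500 pg/mL final, and were incubated 18 hours at 37 degrees C. Viability was read by CellTiter-Glo luminescence. Media-only wells were set as complete cell-killing and DMSO as no toxicity.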
HTT cytoprotect = qHTS Multiplex Assay to Identify Dual Action Probes in a Cell Model of Huntington: Cytoprotection (ATP); PC12 HTT-Q103 induced, cytoprotection, ATP luminescence, 40 h; Potency, µM (series often up to 56.4 µM), inactives show cytoprotection (ATP increase), actives largely listed as activators; 230,000 compounds, 0.14% hits; AID 1471, 2008; note: % of control where 0% means no effect; nearly all actives have a fitted effect of over 45% in size
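Compounds were screened for protection of PC12 cells against cell death after tebufenozide induction (100 nM final) of mutant Huntingtin exon 1 (Q103) fused to GFP.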
HTT aggregate = qHTS Multiplex Assay to Identify Dual Action Probes in a Cell Model of Huntington: Aggregate Formation (GFP). Potency, µM (highest dose often 46.1 µM), without a hit: at the highest dose activity change, negative = inhibition, actives largely listed as inhibitors. 220,000 compounds, 1.1% hits. PC12 HttQ103-GFP aggregates, Acumen cytometry, 40 h. AID 1688, 2009; note: % is set by controls: 0 for no effect and ±100 for the full control effect; nearly all actives have a fitted effect of over 60% in size
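PC12/HTTQ103-GFP, ecdysone-inducible; teb 100 nM; cpd qHTS titration; GFP aggregates read on laser cytometer, Ex 488/Em 500-530 nm.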
* hit, by the source's call; i = inactive; u = inconclusive; x = no result given; [ ] = remark or other dose. Sampled rows, rich in hits. Any-hit rate of the full collection: about 2.8%. Calls come from the whole dose curve; as a rule, active = well fitted curve in the direction sought with a large enough effect; inconclusive = small, poorly fitted or top-dose-only effect, or another doubt; inactive = no such curve, though single readings can be large; an effect the other way counts as inactive or inconclusive. Potency is the fitted concentration of half-maximal effect.

SMILES | ATXN viability | ATXN2 expr inh | TGFb inhibitor | HepG2 viability | HTT cytoprotect | HTT aggregate
COc1cc(C)c(CN2C[C@H](Sc3nc4ccccc4[nH]3)C[C@H]2C(=O)N(C)C)cc1C | i | x | x | x | x | x
CCN1C[C@@H]2[C@@H]3C(=O)N(Cc4ccccc4)C(=O)[C@@H]3[C@](CC)(C1=O)N2C(=O)c1ccc(C(C)(C)C)cc1 | i | -6.4% | 0.4% | -9.6% | x | x
Cc1ccc(OCCNS(=O)(=O)c2ccc(N3CCCC3=O)cc2)cc1 | i | -4.5% | u | 3.2% | 18.0%[10 µM] | 11.2µM*
Clc1ccccc1C(c1ccccc1)(c1ccccc1)n1ccnc1 | u | u | u | 20µM* | -54.9% | u
Cn1ncc(Cl)c1C(=O)Nc1ccncc1 | i | -2.6% | 6.5% | -21.7% | -11.1%[10 µM] | u
COc1cc(/C=N/NC(N)=S)ccc1OCc1ccc(C)cc1 | i | x | 17.8µM* | -7.4% | x | u
O=C1OC(Nc2nc3ccccc3s2)c2ccccc21 (stereo not drawn) | i | 9.1% | 3.4% | -0.8% | -15.8%[10 µM] | 13.4%
O=C1CCN(CCc2ccccc2)CCN1C(CSc1ccc(Br)cc1)Cc1ccccc1 (stereo not drawn) | x | x | -6.3% | 12.8% | x | x
CN(C)CC[C@H](CSc1ccccc1)Nc1ccc(S(=O)(=O)NC(=O)c2ccc(N3CCN(Cc4ccccc4-c4ccc(Cl)cc4)CC3)cc2)cc1[N+](=O)[O-] | x | -15.4% | x | x | x | x
CC(C)C[C@@H]1NC(=O)[C@H](Cc2ccccc2)N(C)C(=O)[C@H](C)NC(=O)c2ccccc2NC(=O)[C@H](Cc2ccc(O)cc2)N(C)C1=O | i | u | -9.2% | -18.6% | -19.0%[10 µM] | 2.9%[9.22 µM]
O=C(N/N=C/c1cn(-c2ccccc2)nc1-c1cccs1)c1ccc(Cl)cc1 | i | -5.1% | u | -27.1% | -5.0%[10 µM] | 11.2µM*
COC(=O)c1ccc2nc(NC(=O)C(C)(C)C)sc2c1 | i | u | 0.0% | -15.4% | -172.1% | -26.9%
O=C(NN1CCCC1)NS(=O)(=O)c1ccc(Cl)cc1 | i | 6.6% | x | x | x | x
CC1CCCCN1c1ncnc2ccccc12 (stereo not drawn) | i | 3.4% | -28.7% | -13.9% | -15.8% | 10µM*
OCCSc1ccc2nnc(-c3ccccc3)n2n1 | x | x | 13.5% | -2.3% | x | x
O=C(NCCc1nnc2n1CCN(CC1CC=CCC1)CC2)c1ccc(F)cc1 (stereo not drawn) | i | x | x | x | x | x
O=C(NCc1ccncc1)c1ccc(Oc2ccccc2)cc1 | i | -18.3% | -13.6% | -2.0% | 0.3%[10 µM] | 11.2µM*
Oc1ccccc1C(Sc1nc2ccccc2s1)Sc1nc2ccccc2s1 | x | x | x | x | -5.0%[10 µM] | x
CCCCSCCCNC(=S)Nc1ccccc1C | i | -13.2% | -11.8% | -20.4% | -12.3% | 22.4µM*
COC(=O)[C@H](CCSC)NC(=O)C/C=C\[C@@H](C)CO | x | x | x | x | -42.3%[10 µM] | x
COc1ccc(-c2nc3ccc(C)cn3c2CC(C)(C)C)cc1OC | x | 28.2µM* | u | -51.6% | x | x
C=C1C=C(C)n2ncc(C(=O)Nc3cccc4cnccc34)c2N1 | x | x | 19.2% | -2.7% | x | x
CCOc1cc(/C=C/c2ccc3cccc([N+](=O)[O-])c3n2)ccc1O | u | -8.1% | 12.6µM* | -34.8% | 19.4%[10 µM] | 14.3%
C(=C\c1ccnc2ccccc12)/c1ccc(N(Cc2ccccc2)Cc2ccccc2)cc1 | x | x | 11.8% | -5.2% | x | x
O=c1[nH]cnc2nn(-c3ccccc3)nc12 | i | 14.5% | -5.2% | -18.6% | -28.1% | -5.3%
SMILES | ATXN viability | ATXN2 expr inh | TGFb inhibitor | HepG2 viability | HTT cytoprotect | HTT aggregate
CCOC(=O)c1c(C(=O)OCC)c(C)n(N2C(=O)CSC2=S)c1C | i | 0.5% | u | 1.3% | 5.6%[10 µM] | 0.891µM*
Cn1nc(C(C)(C)C)cc1C(=O)NCc1ccc(N2CCCC2=O)cc1 | i | -14.4% | -11.1% | -26.5% | 21.0%[10 µM] | 1.78µM*
Cc1ccccc1-n1nnnc1Sc1nnnn1-c1ccccc1 | u | u | u | -34.7% | -62.5% | 14.1µM*
Brc1ccc2nc(-c3ccco3)c(CC3CCCCC3)n2c1 | i | -4.7% | 11.2µM* | -31.4% | x | x
C#CC(c1ccccc1)(c1ccccc1)n1ccnc1 | i | x | -4.9% | -16.8% | x | x
CCCC(=O)N(C1CC(C)C(C#N)(C#N)C1(C#N)C#N)N(C)C (stereo not drawn) | u | u | 11.2µM* | -95.7% | u | u
OC1(c2ccc(Cl)c(C(F)(F)F)c2)CCN(CCCC(c2ccc(F)cc2)c2ccc(F)cc2)CC1 | 17.8µM* | 15.8µM* | x | x | x | x
Cn1c(=O)c2c(nc(NCc3ccco3)n2C)n(C)c1=O | i | 4.4% | -0.3% | 8.2% | 6.3% | -8.2%
CC(/C=N/n1c(-c2ccc(Cl)cc2)n[nH]c1=S)=C\c1ccco1 | i | -9.1% | -19.9% | -6.7% | 3.3%[10 µM] | 2.5%[9.22 µM]
Cc1ccc(O/C=C2/Nn3c(nnc3-c3cc(-c4ccccc4)n[nH]3)S2)cc1 | x | x | 7.1% | 1.5% | x | x
O=C(/C=C/c1ccc(OC2CSC2)cc1)c1ccccc1 | u | u | u | 6.31µM* | -20.1% | 3.2%
CN(C)CCCN(CCCNC(=O)/C=N/O)Cc1ccccc1 | i | 2.4% | 1.4% | 1.0% | 37.5%[10 µM] | 35.5µM*
COc1ccccc1-c1ccnc(-n2ncc(C(=O)NC(C)(C)CO)c2C2CC2)n1 | i | x | x | x | x | x
Nc1c(N(CCC2=CCCCC2)C(=O)Cc2ccc(F)cc2)c(=O)[nH]c(=O)n1Cc1ccccc1 | u | 3.2% | u | -0.4% | x | x
O=C(NCCCN1CCN(c2ccc(F)cc2)CC1)c1ccc2nc(Cc3ccccc3)oc2c1 | x | u | 11.2µM* | -42.7% | x | x
O=C(N/N=C/c1cn(-c2ccccc2)nc1-c1cc2ccccc2o1)c1ccncc1 | i | 15.5% | -23.7% | -18.4% | 10.9%[10 µM] | 10µM*
CC(CSC(=O)c1ccccc1)C(=O)N1C[C@@H](Sc2ccccc2)C[C@H]1C(=O)O (stereo partly drawn) | i | 9.1%[25.6 µM] | x | x | 10.5% | 4.0%
CS(=O)(=O)c1ncc(Cl)c(C(=O)N2CCN(c3cccc(Cl)c3)CC2)n1 | x | x | 2.82µM* | 3.55µM* | x | x
COc1cccc(/C=C/C2=CC(C)(C)NC(=S)N2)c1 | i | 3.8% | -13.8% | 12.6µM* | 9.9%[10 µM] | -7.4%[9.22 µM]
O=[N+]([O-])c1ccc(N=Nc2c(Cl)cc(O)cc2Cl)cc1 | u | x | 1.12µM* | 3.16µM* | -43.6%[10 µM] | -35.0%[9.22 µM]
CCCCOc1ccc(Br)cc1/C(C)=N/NC1=NCCN1 | x | 17.8µM* | u | 11.2µM* | -60.1%[10 µM] | -32.5%
CCN(CC)CCOC(=O)c1ccc(NC(=O)c2cc3c(s2)-c2ccccc2OC3)cc1 | i | u | 11.2µM* | 10µM* | x | x
COc1ccc(C(CCN2CCOCC2)c2c(OC)cc(OC)c3ccc(=O)oc23)cc1 (stereo not drawn) | u | -15.4% | u | -19.3% | x | x
C=CCC[C@@H](Cc1ccc(F)cc1)C(=O)OC[C@H](C)NC(=O)[C@@H](CC=C)CC(=O)N(CCO)Cc1ccccc1 | u | u | 12.6µM* | -20.7% | x | x
